# Screening data as filed in PubChem BioAssay.
# Shown are actives, neighbours in structure and some others; about 1.7% of the full set was active somewhere.
# Vif inh: blocks HIV Vif function. actives 0.35% (n = 340,000). HEK293T cells, Vif self-association by quenched fluorescence, imaging, 24 h. inhibition, % at 7.49 µM. AID 602346; in the data active means inhibition above about 50%, passing the limit was not always enough
# CFTR F508del cor: CFTR F508del correction in bronchial cells. activity (quench increase), % at 7.58 µM. AID 720511. CFBE cells, YFP halide quenching; stimulated with forskolin plus potentiator P3; % fluorescence drop versus neutral controls. actives 0.36% (n = 350,000);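 active means mean added fluorescence quench of at least 8% versus neutral control, with both replicates also reaching 8%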;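 further: cells transiently co-express mutant CFTR-F508del with the halide-sensitive YFP; corrector assay measuring rescue of mutant channel to the surface after 24 h compound exposure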
# FGF22 binding: shifts melting point of recombinant human FGF22 | recombinant FGF22 thermal shift, SYPRO orange fluorescence; percent of sucrose octasulfate shift, DMSO zero | activity (Tm shift, normalised), % at 9.99 µM | actives 1.5% (n = 340,000);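 active means mean Tm shift, scaled 0 neutral to 100 positive control, at about 1.3% or above, every replicate too, limit read from the data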
# Target sequence (Q9HCT0 whole entry, looked up): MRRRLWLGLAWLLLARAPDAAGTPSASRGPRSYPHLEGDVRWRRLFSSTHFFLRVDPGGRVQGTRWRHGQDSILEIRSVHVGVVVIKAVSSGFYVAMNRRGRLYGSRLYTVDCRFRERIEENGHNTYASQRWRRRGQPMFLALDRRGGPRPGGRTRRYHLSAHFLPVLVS
# Hits are given with their value; i = inactive; nt = no result given.
SMILES,Vif inh,CFTR F508del cor,FGF22 binding
COC(=O)c1cc(NC(=O)/C=C/c2ccccc2)ccc1O,nt,i,43
Cc1noc(C)c1NC(=O)N(C)C[C@H]1Oc2ncc(C#CC3CCCC3)cc2C(=O)N([C@H](C)CO)C[C@H]1C,nt,i,i
COc1ccc(Nc2nc(Cl)nc(Nc3ccc(OC)cc3OC)n2)c(OC)c1,i,i,i
CC(C(=O)NC(C)(C)C)N1C(=O)c2cccc3cccc(c23)C1=O (configuration not stated),i,i,43.0
O=C(C[C@@H]1C=C[C@H](NC(=O)Nc2ccccc2F)[C@@H](CO)O1)NCc1ccc(Cl)cc1,nt,i,i
Cc1ccc(-n2nnnc2SCC(=O)Nc2sc(C)c(C)c2C#N)cc1C,i,i,i
O=C(O)C[C@H]1CC[C@H](NC(=O)Nc2cc(F)ccc2F)[C@H](CO)O1,nt,i,i
CN1C(=O)c2cc(NC(=O)c3cc(F)cc(F)c3)ccc2OC[C@H]2O[C@@H](CC(=O)O)CC[C@@H]21,nt,i,i
CC1CCCC(C)N1C(=C(Cl)Cl)C(=C1SCCS1)[N+](=O)[O-] (configuration not stated),i,i,43.5
O=C(N/N=C/c1cc2c3c(c1O)CCCN3CCC2)c1ccccc1O,i,8.3,i
COc1ccc2[nH]c(C(=O)N/N=C/c3ccccc3OC)cc2c1,i,i,i
CCCC(=O)Nc1ccc2c(c1)C(=O)N(C)[C@H]1CC[C@H](CC(=O)OC)O[C@H]1CO2,nt,i,i
COc1ccc(-c2cnc3c(NC(C)=O)cc(-c4cc(F)ccc4OC)cn23)cc1OC,nt,i,i
CC(NC(=O)COC(=O)c1cc(Cl)nc(Cl)c1)c1ccccc1 (configuration not stated),i,i,43
CNC(=O)C[C@@H]1CC[C@@H]2[C@@H](COc3ccc(NC(=O)C4CCCCC4)cc3C(=O)N2C)O1,nt,i,i
O=C(C[C@H]1C=C[C@H](NC(=O)CCN2CCCCC2)[C@@H](CO)O1)Nc1ccc(-c2ccccc2)cc1,nt,i,i
O=c1c2ccccc2nc(/C=C/c2ccc([N+](=O)[O-])cc2)n1CCCO,i,nt,nt
CN(C(=O)c1cccc(NC(=O)Cc2ccc(NC(=O)C3CCCN(C(=O)C4CC4)C3)cc2)c1)C1CCCC1 (configuration not stated),i,i,43
C[C@@H]1CN([C@@H](C)CO)C(=O)Cc2cc(NC(=O)C3CCCCC3)ccc2O[C@H]1CN(C)S(=O)(=O)c1cccs1,nt,i,i
NS(=O)(=O)c1ccc(CCNc2nn3c(-c4cccc(OC(F)(F)F)c4)cnc3s2)cc1,i,14,i
C[C@@H]1CN([C@H](C)CO)C(=O)c2cc(NC(=O)Nc3ccc(C(F)(F)F)cc3)ccc2O[C@@H](C)CCCCO[C@H]1CN(C)C(=O)Nc1ccc(F)cc1,nt,i,1.4
COc1ccc(-c2c[n+]3c(n2-c2ccccc2)CCCCC3)cc1,i,i,i
O=C(C[C@H]1CC[C@H]2[C@@H](COC[C@H](O)CN2Cc2cc(F)ccc2F)O1)N1CCc2ccccc2C1,nt,i,i
Cc1ccc(S(=O)(=O)N[C@@H](Cc2ccccc2)C(=O)N2CCC(C(=O)N[C@@H](CCC(N)=O)C(=O)O)CC2)cc1,59,i,i
Cc1cc(C)cc(N(CC(=O)O)S(=O)(=O)c2c(C)noc2C)c1,i,i,i
SMILES,Vif inh,CFTR F508del cor,FGF22 binding
C[C@@H]1CN([C@@H](C)CO)C(=O)c2cc(NC(=O)Nc3cccc4ccccc34)ccc2O[C@H]1CN(C)C(=O)Nc1cccc2ccccc12,nt,i,i
CCC(=O)Nc1ccc2c(c1)OC[C@H](C)N(Cc1cncnc1)C[C@H](C)[C@@H](OC)CN(C)C2=O,nt,i,i
C[C@@H]1CN([C@@H](C)CO)C(=O)c2cccc(NC(=O)NC3CCCCC3)c2O[C@H]1CN(C)S(=O)(=O)c1ccc(Cl)cc1,nt,i,i
CCOC(=O)CC(=O)CSc1nc(CC)c(C)cc1C#N,i,i,i
NC(=O)c1sc(=S)n2c1[nH]c(=O)c1sccc12,i,i,47.4
Cc1cc(C(=O)Nc2cccc3c2O[C@@H](CN(C)S(=O)(=O)c2ccc(F)cc2)[C@H](C)CN([C@@H](C)CO)C3=O)n(C)n1,nt,i,i
CCOC(=O)c1ccc(NC(=S)NCCc2ccccc2)cc1,i,nt,nt
C[C@H](CO)N1C[C@H](C)[C@@H](CN(C)C(=O)Nc2cccc3ccccc23)Oc2ccc(NS(C)(=O)=O)cc2C1=O,nt,i,i
CN(C)C(=O)c1cccc(-c2ccc3n(c2=O)C[C@@H]2[C@@H](CO)[C@H](C(=O)NCC(F)(F)F)[C@H]3N2C)c1,nt,nt,i
COc1cccc(NC(=O)CCNS(=O)(=O)c2cccc3nsnc23)c1,i,i,44
C[C@H](CO)N1C[C@H](C)[C@@H](CN(C)C(=O)Nc2ccc(C(F)(F)F)cc2)Oc2c(NC(=O)Nc3ccc(F)cc3)cccc2C1=O,nt,i,i
N#Cc1ccccc1NC(=O)CSC1=Nc2ccccc2C2CC=NN12 (configuration not stated),i,i,43.7
N#CC(c1ccccn1)c1ncc(C(F)(F)F)cc1Cl (configuration not stated),i,i,43
Cc1noc(C)c1C(=O)OCC(=O)Nc1cccc(S(N)(=O)=O)c1,i,i,43
CC(=O)c1ccc(S(=O)(=O)N(C)CC(=O)Nc2cc(C)on2)cc1,i,i,i
COC(=O)c1cn(NC(=O)c2cc([N+](=O)[O-])ccc2F)c(=O)c2ccccc12,i,8.7,i
C#C[C@]1(O)CC[C@H]2[C@@H]3CCc4cc(OC)ccc4[C@H]3CC[C@@]21C,i,8.4,i
O=S(=O)(c1ccc(F)cc1)N1CC[C@H]2[C@H](CO)Nc3ccc(-c4ccc(F)cc4)cc3[C@H]21,nt,i,i
N#Cc1ccc(NC(=O)COC(=O)c2cccc(S(=O)(=O)N3CCCC3)c2)cc1,i,i,43
O=C(c1cccc(F)c1)N1CC(=O)N2[C@H](CO)[C@H](c3ccc(C#Cc4ccc(F)cc4)cc3)[C@H]2C1,nt,i,nt
C[C@H]1CN([C@@H](C)CO)C(=O)Cc2cc(NC(=O)Cc3ccccc3)ccc2O[C@@H]1CN(C)CC1CCCCC1,nt,i,i
CC(C)CN1CCN(CCCOC(=O)Nc2cccc3ccccc23)CC1C (configuration not stated),i,i,44
C[C@@H]1CCCCO[C@@H](CN(C)C)[C@@H](C)CN([C@H](C)CO)C(=O)c2cc(NS(=O)(=O)c3cn(C)cn3)ccc2O1,nt,i,i
O=C(CCc1nnc(Cc2cccc(C(F)(F)F)c2)o1)NCC(F)(F)F,i,nt,i
CO[C@@H]1CN(C)C(=O)c2ccc(NC(=O)c3cccc(F)c3)cc2OC[C@H](C)N(C(C)=O)C[C@@H]1C,nt,i,i
SMILES,Vif inh,CFTR F508del cor,FGF22 binding
CC(C)C(=O)Nc1ccc(C(=O)N/N=C/c2cc(Br)cc(Br)c2O)cc1,i,i,i
COc1ccc(CN(C)C[C@H]2OCCCC[C@H](C)Oc3ccc(NC(=O)Cc4ccccc4)cc3C(=O)N([C@H](C)CO)C[C@@H]2C)cc1,nt,i,i
NC1=NC(=Nc2cccc(S(N)(=O)=O)c2)c2ccccc21,i,i,i
C=CCNCC(=O)N1N=C(c2ccc3ccccc3c2)CC1c1ccc(OC)cc1 (configuration not stated),i,i,43
COc1cccc(S(=O)(=O)N2C[C@@H](O)COC[C@H]3O[C@@H](CC(=O)N4CCN(C)CC4)CC[C@@H]32)c1,nt,i,i
COc1cc(C(=O)Nc2nnc(SC)s2)c([N+](=O)[O-])cc1OC,i,i,43.7
C[C@@H]1CN([C@H](C)CO)S(=O)(=O)c2ccc(-c3ccccc3)cc2O[C@@H]1CN(C)C,nt,i,i
Cc1noc(C)c1S(=O)(=O)Nc1ccc2c(c1)CC(=O)N([C@H](C)CO)C[C@@H](C)[C@@H](CN(C)C(=O)Nc1cccc3ccccc13)O2,nt,i,i
CCCCCCCCNC(=O)c1cccnc1SCC(=O)Nc1ccccc1OC,i,i,39
Cc1cccc(S(=O)(=O)NC[C@H]2CC[C@@H]3NC[C@@H]3O2)c1,nt,i,nt
CCCNC(=O)N(C)C[C@H]1Oc2ncc(Br)cc2C(=O)N([C@@H](C)CO)C[C@@H]1C,nt,i,i
